Sampled rows, rich in hits. Any-hit rate of the full collection: about 9.2%.
HTT ATP protect: protects HTT-Q103 PC12 cells, measured by ATP. PC12 HTT-Q103 induced, cytoprotection, ATP luminescence, 40 h. Potency, µM (top dose mostly 56.4 µM), most hits filed as activators. 230,000 tested, 0.14% active. AID 1471; active means well fitted curve in the direction sought with a large enough effect; inconclusive means small, poorly fitted or top-dose-only effect, or another doubt; inactive means no such curve, though single readings can be large; an effect the other way counts as inactive or inconclusive; further: nearly all actives have a fitted effect of over 45% in size
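Rat PC12, Q103 Htt exon1-GFP fusion, ecdysone promoter; tebufenozide inducer 100 nM final; compound titration; qHTS, 1500 cells/well; ATPlite luminescent read.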
ALDH1A1 block: ALDH1A1 (human) enzyme inhibition; Purified ALDH1A1, NADH fluorescence, propionaldehyde substrate; Potency, µM (highest dose often 75.3 µM), actives largely listed as inhibitors; 220,000 tested, 7.3% active; AID 1030
Target sequence (P00352 whole entry, looked up): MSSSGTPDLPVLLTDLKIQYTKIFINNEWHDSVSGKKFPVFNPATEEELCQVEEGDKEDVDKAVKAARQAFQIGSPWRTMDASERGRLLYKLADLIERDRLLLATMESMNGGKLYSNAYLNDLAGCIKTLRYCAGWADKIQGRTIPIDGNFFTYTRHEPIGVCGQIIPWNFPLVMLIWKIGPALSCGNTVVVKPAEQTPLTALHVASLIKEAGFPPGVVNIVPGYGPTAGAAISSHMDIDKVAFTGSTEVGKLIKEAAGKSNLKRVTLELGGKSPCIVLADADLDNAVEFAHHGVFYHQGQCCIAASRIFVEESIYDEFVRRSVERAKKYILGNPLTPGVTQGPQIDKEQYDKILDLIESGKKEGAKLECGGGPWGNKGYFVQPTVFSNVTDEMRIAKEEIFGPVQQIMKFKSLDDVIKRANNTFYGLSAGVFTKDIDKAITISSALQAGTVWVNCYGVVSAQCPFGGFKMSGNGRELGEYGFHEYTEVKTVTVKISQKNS
HttQ103 aggreg: inhibitors of mutant huntingtin aggregate formation in PC12 cells. PC12 HttQ103-GFP aggregates, Acumen cytometry, 40 h. Potency, µM (top dose mostly 46.1 µM), hits mostly inhibitors. 220,000 tested, 1.1% active; active means well fitted curve in the direction sought with a large enough effect; inconclusive means small, poorly fitted or top-dose-only effect, or another doubt; inactive means no such curve, though single readings can be large; an effect the other way counts as inactive or inconclusive; further: nearly all actives have a fitted effect of over 60% in size
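Huntingtin Q103 exon 1–GFP aggregates in induced PC12 cells (100 nM tebufenozide) were quantified by cytometry from lysates, with compounds dosed in titration.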
LMNA splice mod: LMNA splicing modulation; Potency, µM (titrated, usually from 46.1 µM), usual class: inhibitors; HeLa LMNA splicing GFP/RFP minigene ratio, 48 h; 200,000 tested, 0.01% active; AID 1487; active means well fitted inhibition curve with a large enough effect in the signal ratio, with a control signal flat, not every such curve was filed as active; inconclusive means small, poorly fitted or top-dose-only effect, or effect the other way, or a change in a side signal; the % refers to the signal ratio
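S3 HeLa cells stably expressing lamin A-EGFP splicing minigene plus DsRed2, 600 cells/well, 48 h compound exposure at 37C. Laser-scanning cytometry; analysed as GFP (500-530 nm)/RFP (575-640 nm) total intensity ratio; 0.5% DMSO vehicle.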
HPGD block: HPGD (human) dehydrogenase inhibition | AID 894 | Potency, µM, hits mostly inhibitors | 150,000 tested, 4.3% active | P15428 | purified HPGD, NADH fluorescence kinetic, PGE2 substrate
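NADH formation kinetics: reaction with 30 uM PGE2 and 1 mM NAD+ (final), 20 nM enzyme, Tris-HCl pH 8 with Tween 20, after 15 min compound preincubation at room temperature. Fluorescence change, last versus first of five reads.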
KDM4E inh: JMJD2E (human) inhibition | B2RXH2 | JMJD2E catalytic domain, FDH-coupled NADH fluorescence (FDH is formaldehyde dehydrogenase) | Potency, µM (highest dose often 57.1 µM), usual class: inhibitors | 230,000 tested, 1.6% active; further: nearly all actives have a fitted effect of over 50% in size
Each line names hits and unclear results; the compound was inactive in the other large screens. Unless noted, the call rests on the fitted dose curve; in most records, active means well fitted inhibition curve with a large enough effect (not every such curve was filed as active); inconclusive means small, poorly fitted or top-dose-only effect, or another doubt; inactive means no such curve, though single readings can be large or run the other way.

CC1(C)CC(=O)C(C=NCC(N)=O)=C(O)C1	HttQ103 aggreg 11µM, KDM4E inh inconclusive
O=C(C1=C(O)C(=O)N(c2ncccn2)C1c1ccc(Cl)cc1)c1ccco1 (stereo unspecified)	ALDH1A1 block inconclusive
COc1ccc(NC(=O)CN2CCN(C3c4ccccc4-c4ccccc43)CC2)cc1	ALDH1A1 block 22µM, HttQ103 aggreg inconclusive, LMNA splice mod inconclusive
Cc1nc(SCC(=O)NCc2ccco2)c2c3c(sc2n1)CCCC3	ALDH1A1 block 10µM, HPGD block 14.1µM
O=C(CCS(=O)(=O)Cc1ccccc1F)NCc1ccccc1Cl	none (no result: HTT ATP protect, LMNA splice mod, HPGD block)
COc1ccc(N2C(N)=C(C#N)C(c3cc(CN4CCOCC4)cs3)C3=C2CCCC3=O)cc1 (stereo unspecified)	none (no result: HTT ATP protect, ALDH1A1 block, HttQ103 aggreg, HPGD block, KDM4E inh)
CC(Oc1ccc(F)cc1)C(=O)/C=C\N(C)C (stereo unspecified)	none
O=C(c1ccc(F)cc1)C1CCN(CCn2c(=S)[nH]c3ccccc3c2=O)CC1	HPGD block 14.1µM (no result: LMNA splice mod)
O=C(O)/C=C\C(=O)Nc1ccc(F)c(F)c1F	ALDH1A1 block 22µM (no result: LMNA splice mod, HPGD block)
Cc1ccc2[nH]c3c(c2c1)CN(C(=O)CN1CC(C)OC(C)C1)CC3 (stereo unspecified)	ALDH1A1 block 11µM
COc1ccc(C(=O)OCC(N)=O)cc1[N+](=O)[O-]	none (no result: HTT ATP protect)
CCCCNC(=O)CSc1nc2cc3c(cc2c(=O)n1CCCC(=O)NCc1ccc(OC)cc1)OCO3	none (no result: HTT ATP protect, ALDH1A1 block, HttQ103 aggreg, HPGD block, KDM4E inh)
Cc1cc(C)c(NC(=O)CSc2nc3ccc(NC(=O)CSc4nnnn4-c4ccccc4)cc3s2)c(C)c1	ALDH1A1 block inconclusive, HttQ103 aggreg 10µM (no result: HTT ATP protect)
Cc1ccc(Cl)cc1Nc1nc(-c2sc(NC(=O)c3ccccc3)nc2C)cs1	ALDH1A1 block 20µM, HPGD block inconclusive, KDM4E inh inconclusive
CC1CCCN(C(=O)C(C)Sc2nc(-c3ccccc3)cc(C(F)(F)F)n2)C1 (stereo unspecified)	HttQ103 aggreg inconclusive, LMNA splice mod inconclusive, HPGD block 15.8µM
Cc1ccc2c(c1)C1CCCC3C1N2CC(=O)N3Cc1ccccc1 (stereo unspecified)	ALDH1A1 block 22.4µM, KDM4E inh inconclusive
CCN(CC)C(=O)/C(C#N)=C/c1cc(O)c(O)c([N+](=O)[O-])c1	HTT ATP protect inconclusive, LMNA splice mod inconclusive (no result: ALDH1A1 block, HPGD block, KDM4E inh)
CC(C)(C)NC(=O)NC(=O)CN1CCN(c2ncc(C(F)(F)F)cc2Cl)CC1	ALDH1A1 block 28µM, LMNA splice mod inconclusive
O=C(CSC1CC(=O)N(CCc2ccccc2)C1=O)Nc1cccc(Cl)c1 (stereo unspecified)	HPGD block 7.9µM
CNC(=O)[C@@H]1O[C@@H](n2cnc3c(NCc4cccc(I)c4)ncnc32)[C@H](O)[C@@H]1O	none (no result: ALDH1A1 block, HttQ103 aggreg, LMNA splice mod, HPGD block, KDM4E inh)
CC(C)CC1=NN2C(=N)/C(=C\c3coc4ccccc4c3=O)C(=O)N=C2S1	ALDH1A1 block 11µM, KDM4E inh inconclusive (no result: LMNA splice mod, HPGD block)
COC(=O)NC(NC(=S)Nc1ccccc1OC)C(Cl)(Cl)Cl (stereo unspecified)	ALDH1A1 block 3.16µM (no result: HPGD block)
O=C(CCSc1ccc(Cl)cc1)c1cccs1	ALDH1A1 block 0.35µM, LMNA splice mod inconclusive, HPGD block 20µM
C/C(CC(=O)Nc1cc(Cl)ccc1C)=N\NC(N)=O	none (no result: LMNA splice mod, HPGD block)
CN(c1ccc(C(=O)N2CCCCC2)cc1)S(C)(=O)=O	HttQ103 aggreg inconclusive, HPGD block 10µM
Cc1ncoc1C(=O)Nc1cccc(Cl)c1C	ALDH1A1 block inconclusive
Cc1noc(C)c1CSc1nc2ccccc2n1CCc1ccccc1	ALDH1A1 block 28µM
CC1=C(C#N)C(=O)NC(=O)/C1=C\c1ccc(-c2cc(C)c(C)cc2[N+](=O)[O-])o1	ALDH1A1 block inconclusive, KDM4E inh 25µM (no result: HTT ATP protect, LMNA splice mod, HPGD block)
CC(C)NC(=O)N1CCC2(CC1)CCN(C(=O)c1cc(C(F)(F)F)cc(C(F)(F)F)c1)CC2	none (no result: HttQ103 aggreg, LMNA splice mod, KDM4E inh)
CC1C/C(=N\NC(=O)c2cccnc2)CC(C)(C)C1 (stereo unspecified)	ALDH1A1 block inconclusive (no result: LMNA splice mod, HPGD block)
O=c1cc(-c2ccccc2)[nH]c2ccccc12	LMNA splice mod inconclusive, HPGD block 13µM, KDM4E inh inconclusive
COC(=O)CCC(=O)OC1(C)C(=O)C2=CN(c3ccccc3)C(c3ccc(OC)cc3)=CC2=C(Br)C1=O (stereo unspecified)	ALDH1A1 block 3.55µM, KDM4E inh inconclusive (no result: HttQ103 aggreg)
Cc1ccc(NC(=O)C2CCCN(S(=O)(=O)c3ccc4c(c3)CCCC(=O)N4)C2)cc1Cl (stereo unspecified)	none (no result: HTT ATP protect, ALDH1A1 block, HttQ103 aggreg, HPGD block, KDM4E inh)
Cc1ccc2oc(C(Cl)(Cl)Cl)cc(=O)c2c1	HttQ103 aggreg inconclusive
CCN(CC)S(=O)(=O)c1ccc(C(=O)NCc2n[nH]c(=S)n2Cc2ccccc2)cc1	ALDH1A1 block 2.5µM
N#CC1=C(N)Oc2cc3ccccc3cc2C1c1cccnc1 (stereo unspecified)	ALDH1A1 block 14µM, HPGD block 28µM

Screens: PubChem, National Center for Advancing Translational Sciences (NCATS)
